Reference: PubChem BioAssay (NCATS)
Results filed as inconclusive are left out. The source made the active and inactive calls. Calls come from the whole dose curve; as a rule, active = well fitted inhibition curve with a large enough effect; inconclusive = small, poorly fitted or top-dose-only effect; inactive = flat fitted curve, though single readings scatter.

Legend:
CRL-7250 = normal cell line; assay: Cytotoxic Profiling of Annotated Libraries Using Quantitative High-Throughput Screening (AID 1296008); conditions: Five cell lines viability, CellTiter-Glo ATP luminescence, 48-72 h; max response: stronger effect = lower value; for max response: % is set by controls: 0 for no effect and ±100 for the full control effect
Summary of the method: (§1)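 Compounds were pin-transferred onto cells and incubated 48 or 72 hr at 37 degree Celsius, 95% humidity. CellTiter-Glo was added, plates sat 10 min at room temperature, then ATP-coupled luminescence was imaged as the viability read-out.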

HEK293 = assay: as above; conditions: Five cell lines viability, CellTiter-Glo ATP luminescence, 48-72 h; max response: stronger effect = lower value
Summary of the method: as §1

HaCat [1] = assay: as above; conditions: Five cell lines viability, CellTiter-Glo ATP luminescence, 48-72 h; max response: stronger effect = lower value
Summary of the method: as §1

KB-3-1 = assay: as above; conditions: Five cell lines viability, CellTiter-Glo ATP luminescence, 48-72 h; max response: stronger effect = lower value
Summary of the method: as §1

NIH3T3 = assay: as above; conditions: Five cell lines viability, CellTiter-Glo ATP luminescence, 48-72 h; max response: stronger effect = lower value
Summary of the method: as §1

HACAT [2] = assay: qHTS assay to identify novel small-molecules to repurpose for Merkel cell carcinoma treatment (AID 1296009); conditions: MCC and control cell lines, CellTiter-Glo viability, 72 h; at 44.8 µM (top of the series) unless noted
Summary of the method: (§2)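 Luminescence from CellTiter-Glo, read 10 min after addition at room temperature, reported viability following a 72 hr, 37 degree celsius treatment with NPC or MIPE compounds in titration; values normalized to plate controls.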

HEK293T = assay: as above; conditions: MCC and control cell lines, CellTiter-Glo viability, 72 h; series mostly up to 44.8 µM
Summary of the method: as §2
Note: nearly all actives have a fitted effect of over 60% in size.

CC1=CC(=O)CC(C)(C)C1CCC(C)OC1OC(COC(=O)c2cc(O)c(O)c(O)c2)C(O)C(O)C1O (centres undefined)
inactive: max response (CRL-7250) -1.65% | outcome (HEK293) | outcome (HaCat [1]) | outcome (KB-3-1) | outcome (NIH3T3) | outcome (HACAT [2]) inactive [at 17.4 µM] | Potency (HEK293T)

CC(NCc1ccc(OCc2cccc(F)c2)cc1)C(N)=O (centres undefined)
inactive: outcome (CRL-7250) | outcome (HEK293) | outcome (HaCat [1]) | max response (KB-3-1) 9.7% | outcome (NIH3T3) | outcome (HACAT [2]) | Potency (HEK293T)

C[C@H](NCc1ccc(OCc2ccccc2F)cc1)C(N)=O
inactive: outcome (CRL-7250) | outcome (HEK293) | outcome (HaCat [1]) | max response (KB-3-1) -7.57% | max response (NIH3T3) 1.69% | outcome (HACAT [2]) | Potency (HEK293T)

O=c1ccn(C2OC(CO)C(O)C2O)c(=O)[nH]1 (centres undefined)
inactive: outcome (CRL-7250) | outcome (HEK293) | outcome (HaCat [1]) | outcome (KB-3-1) | max response (NIH3T3) 1.59% | outcome (HACAT [2]) | Potency (HEK293T)

CCCC1=CC2=C(CO1)C(=O)C(C)(OC(=O)c1c(C)cc(OC)cc1O)C(O)C2 (centres undefined)
inactive: max response (CRL-7250) -27.1% | outcome (HEK293) | outcome (HaCat [1]) | max response (KB-3-1) 0.111% | outcome (NIH3T3) | outcome (HACAT [2]) inactive [at 17.4 µM] | Potency (HEK293T)

COC(=O)C1=CO[C@@H](O[C@@H]2O[C@H](CO)[C@@H](O)[C@H](O)[C@H]2O)[C@@H]2[C@@H](C(=O)OC)[C@@H](O)C(O)[C@H]12 (some centres undefined)
inactive: max response (CRL-7250) -2.23% | outcome (HEK293) | outcome (HaCat [1]) | max response (KB-3-1) 0.336% | max response (NIH3T3) 1.13% | outcome (HACAT [2]) inactive [at 17.4 µM] | Potency (HEK293T)

C#Cc1cnc2[nH]c(=O)n(C(CC)CC)c2n1
inactive: outcome (CRL-7250) | outcome (HEK293) | outcome (HaCat [1]) | max response (KB-3-1) 8.63% | outcome (NIH3T3) | outcome (HACAT [2]) | Potency (HEK293T)

O=C(O)c1ccc(CCCc2ccc(OCCc3ccc(F)cc3)cc2)o1
inactive: max response (CRL-7250) -2.7% | outcome (HEK293) | outcome (HaCat [1]) | outcome (KB-3-1) | outcome (NIH3T3) | outcome (HACAT [2]) | Potency (HEK293T)

C[C@@H]1CC[C@]2(C(=O)O[C@@H]3O[C@H](CO)[C@@H](O)[C@H](O)[C@H]3O)CC[C@]3(C)C(=CCC4[C@@]5(C)C[C@@H](O)[C@H](O)C(C)(C)C5CC[C@]43C)C2[C@]1(C)O (some centres undefined)
inactive: outcome (CRL-7250) | outcome (HEK293) | outcome (HaCat [1]) | max response (KB-3-1) 0.448% | outcome (NIH3T3) | outcome (HACAT [2]) inactive [at 17.4 µM] | Potency (HEK293T)

C[C@@H]1O[C@@H](O[C@H]2[C@H](O[C@H]3[C@H](O[C@H]4CC[C@@]5(C)C(CC[C@]6(C)C5CC=C5[C@@H]7CC(C)(C(=O)O)C[C@@H](O)[C@]7(C)CC[C@]56C)[C@@]4(C)CO)O[C@H](C(=O)O)[C@@H](O)[C@@H]3O)O[C@H](CO)[C@H](O)[C@@H]2O)[C@H](O)[C@H](O)[C@H]1O (some centres undefined)
inactive: max response (CRL-7250) -5.52% | outcome (HEK293) | outcome (HaCat [1]) | outcome (KB-3-1) | max response (NIH3T3) -3.63% | outcome (HACAT [2]) inactive [at 9.27 µM] | outcome (HEK293T) inactive [at 9.27 µM]

O=C(c1ccc(C#Cc2cccc(F)c2)cn1)N1CC2CC2C1 (centres undefined)
inactive: outcome (CRL-7250) | outcome (HEK293) | outcome (HaCat [1]) | outcome (KB-3-1) | max response (NIH3T3) 3.17% | outcome (HACAT [2]) | Potency (HEK293T)

C[C@H]1C[C@H]2[C@@H]3CCC4=CC(=O)C=C[C@]4(C)[C@@]3(F)[C@@H](O)C[C@]2(C)[C@@]1(O)C(=O)COP(=O)(O)O
inactive: max response (CRL-7250) 2.73% | outcome (HEK293) | outcome (HaCat [1]) | outcome (KB-3-1) | outcome (NIH3T3) | outcome (HACAT [2]) | Potency (HEK293T)

C/C=C/C1=CC2=C(CO1)C(=O)[C@](C)(O)[C@H](OC(=O)c1c(O)cc(OC)c(O)c1C)C2
inactive: max response (CRL-7250) 2.48% | outcome (HEK293) | outcome (HaCat [1]) | outcome (KB-3-1) | outcome (NIH3T3) | outcome (HACAT [2]) inactive [at 17.4 µM] | Potency (HEK293T)

C[C@@H]1C/C=C/C=C\C=C\C=C\[C@H](O[C@@H]2O[C@H](C)[C@@H](O)[C@H](N)[C@@H]2O)C[C@@H]2O[C@](O)(C[C@@H](O)C[C@H]3O[C@@H]3/C=C/C(=O)O1)C[C@H](O)[C@H]2C(=O)O
inactive: max response (CRL-7250) 2.84% | outcome (HEK293) | outcome (HaCat [1]) | max response (KB-3-1) 3.12% | max response (NIH3T3) -11.8% | outcome (HACAT [2]) inactive [at 17.4 µM] | Potency (HEK293T)

CC1CCC2(NC1)OC1C(=O)C3C4CCC5CC(O[C@@H]6O[C@H](CO)[C@@H](O)[C@H](O)[C@H]6O[C@@H]6O[C@@H](C)[C@H](O)[C@@H](O)[C@H]6O)CCC5(C)C4CCC3(C)C1C2C (some centres undefined)
inactive: outcome (CRL-7250) | outcome (HEK293) | outcome (HaCat [1]) | max response (KB-3-1) -4.49% | max response (NIH3T3) -2.88% | outcome (HACAT [2]) inactive [at 17.4 µM] | Potency (HEK293T)

CC(=O)N1c2ccccc2C2(O)CC3C(=O)NC(CC(C)C)C(=O)N3C12 (centres undefined)
inactive: max response (CRL-7250) 1.79% | outcome (HEK293) | outcome (HaCat [1]) | max response (KB-3-1) 2.12% | max response (NIH3T3) 1.77% | outcome (HACAT [2]) | Potency (HEK293T)

COc1c2c(c(C)c3c1C(=O)OC3)OC1(C)CC(O)C3(O)C(C)(C)OC(=O)CCC3(C)C1C2 (centres undefined)
inactive: max response (CRL-7250) -8.09% | outcome (HEK293) | outcome (HaCat [1]) | max response (KB-3-1) 8.81% | outcome (NIH3T3) | outcome (HACAT [2]) inactive [at 17.4 µM] | Potency (HEK293T)

CC/C=C\C[C@H]1C(=O)C=C[C@@H]1CCCCCCCC(=O)O
inactive: max response (CRL-7250) 4.76% | outcome (HEK293) | outcome (HaCat [1]) | max response (KB-3-1) -3.68% | outcome (NIH3T3) | outcome (HACAT [2]) | Potency (HEK293T)

CO[C@@H](Cc1ccc(OCCc2nc(-c3ccccc3)oc2C)c2ccsc12)C(=O)O
inactive: outcome (CRL-7250) | outcome (HEK293) | outcome (HaCat [1]) | max response (KB-3-1) -3.49% | outcome (NIH3T3) | outcome (HACAT [2]) | Potency (HEK293T)

CC(=O)N1CCN(NC(=O)c2ccc(F)cc2)CC1
inactive: max response (CRL-7250) -0.968% | outcome (HEK293) | outcome (HaCat [1]) | max response (KB-3-1) 8.34% | max response (NIH3T3) -3.31% | outcome (HACAT [2]) | Potency (HEK293T)

c1ccc(C(OC2CCN(CCCc3nn[nH]n3)CC2)c2ccccc2)cc1
inactive: outcome (CRL-7250) | outcome (HEK293) | outcome (HaCat [1]) | max response (KB-3-1) -3.18% | outcome (NIH3T3) | outcome (HACAT [2]) | Potency (HEK293T)

CC[C@@H](c1ccc(F)c(F)c1)n1c(C(=O)OC)c(-c2ccno2)[nH]c1=S
inactive: max response (CRL-7250) -7.34% | outcome (HEK293) | outcome (HaCat [1]) | max response (KB-3-1) 5.04% | outcome (NIH3T3) | outcome (HACAT [2]) | Potency (HEK293T)
